High-throughput results: PubChem, The Scripps Research Institute Molecular Screening Center
Rows were chosen to be rich in hits. Some 1.2% of all compounds tested hit in one or more screens of this group.
Cardiac RTF inh: cardiac RTF calcium desensitization | P19429+P45379 | IANBD-labeled cardiac RTF, Ca2+ fluorescence | inhibition, % at 7.15 µM | 340,000 compounds, 0.12% hits | AID 493244;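 active = inhibition above the mean inhibition of all tested compounds plus 3 SD, cut at about 17% in these data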;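 also: assay run at fixed EC70 calcium of 1.6 mM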
RTF Ca sens act: increases calcium sensitivity of human cardiac regulated thin filaments; activation, % at 7.2 µM; IANBD-labeled TnC RTF fluorescence at EC20 calcium; 0% EC20 calcium, 100% full calcium; P19429+P45379; 340,000 compounds, 0.24% hits; AID 493008;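 active = activation above the mean over all tested compounds plus 3 SD, cut at about 30% in these data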;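 also: rise in fluorescence read as greater calcium sensitivity of cardiac thin filaments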
GLD-1 TGE inh: GLD-1-TGE RNA interaction inhibition (C. elegans); Q17339; purified GLD-1 + fluorescein TGE RNA, fluorescence polarization; inhibition, % at 5.96 µM; 320,000 compounds, 0.44% hits; AID 2280;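 active = percent inhibition above a per-plate cutoff, the plate mean of test compounds plus 3 SD, cut at about 30% in these data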
eLon inh: inhibitors of E. coli Lon protease; P0A9M0; AID 602123; 360,000 compounds, 0.42% hits; purified E. coli Lon protease, fluorescence polarization; inhibition, % at 7.94 µM; in the data active = inhibition above about 13%, passing the limit was not always enough
Target sequence (P0A9M0 whole entry, looked up): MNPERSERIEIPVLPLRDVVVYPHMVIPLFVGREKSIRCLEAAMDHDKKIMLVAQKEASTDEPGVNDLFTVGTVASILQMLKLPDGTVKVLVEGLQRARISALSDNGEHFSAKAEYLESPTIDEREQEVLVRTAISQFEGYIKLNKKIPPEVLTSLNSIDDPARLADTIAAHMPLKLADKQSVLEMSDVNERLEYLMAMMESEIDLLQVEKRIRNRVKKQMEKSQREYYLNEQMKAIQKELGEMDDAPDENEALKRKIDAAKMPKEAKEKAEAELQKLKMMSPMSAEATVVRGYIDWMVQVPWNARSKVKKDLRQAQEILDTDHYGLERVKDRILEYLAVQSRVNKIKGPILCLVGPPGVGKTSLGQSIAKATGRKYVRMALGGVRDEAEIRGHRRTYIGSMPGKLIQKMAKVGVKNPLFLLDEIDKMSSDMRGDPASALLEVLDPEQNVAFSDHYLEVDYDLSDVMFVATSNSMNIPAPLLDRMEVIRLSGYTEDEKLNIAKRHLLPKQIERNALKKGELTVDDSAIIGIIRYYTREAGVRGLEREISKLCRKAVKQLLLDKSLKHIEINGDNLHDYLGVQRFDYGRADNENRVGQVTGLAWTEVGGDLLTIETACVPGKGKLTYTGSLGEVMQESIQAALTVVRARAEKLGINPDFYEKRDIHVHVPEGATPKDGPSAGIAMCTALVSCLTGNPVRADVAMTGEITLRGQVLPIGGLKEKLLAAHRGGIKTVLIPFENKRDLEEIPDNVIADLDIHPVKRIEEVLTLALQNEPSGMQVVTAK
Bcl-xL primary: blocks human Bcl-xL binding to Bim BH3 peptide. 320,000 compounds, 0.7% hits. Q07817. inhibition, % at 10.9 µM. GST-Bcl-xL / FITC-Bim BH3 peptide fluorescence polarization;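 active = inhibition above the mean of all tested compounds plus 3 SD, cutoff set per campaign, cut at about 30% in these data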;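 also: inhibitors lower millipolarization by displacing the labeled peptide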
Hits are given with their value; 0 = inactive; - = no result shown.

SMILES | Cardiac RTF inh | RTF Ca sens act | GLD-1 TGE inh | eLon inh | Bcl-xL primary
Cc1cccc(OCC(=O)N(Cc2ccco2)C2CCS(=O)(=O)C2)c1 (stereo not given) | 0 | 0 | 0 | 0 | 0
CC(=O)N=c1c(C#N)cc2c(=O)n3cccc(C)c3nc2n1CCCOC(C)C | - | - | 0 | 0 | 0
O=C(Nc1cccc(C(F)(F)F)c1)c1ccc2nc(-c3ccco3)c(-c3ccco3)nc2c1 | 0 | 0 | 0 | 0 | 32
CC1CCCC(n2cnc3cc(C(=O)O)ccc32)C1C (stereo not given) | 0 | 0 | 0 | 0 | 0
COC(=O)[C@H]1[C@H]2C[C@@H]3c4[nH]c5cc(OC)ccc5c4CCN3C[C@H]2C[C@@H](OC(=O)c2cc(OC)c(OC)c(OC)c2)[C@@H]1OC | 0 | 0 | 0 | 0 | 0
COC(=O)C1=C(C)NC(=O)/C1=C\N(C)C | 0 | 0 | 68 | 0 | 91
NC(=O)c1ccccc1NC(=O)/C=C/c1ccccc1 | 0 | 0 | 0 | 0 | 0
COc1ccc(OC)c(NC(=S)NCc2ccccc2OC)c1 | 0 | 0 | 0 | 0 | 30
CCOc1ccccc1N1CCN(C(=O)NCc2ccc(F)cc2)CC1 | 0 | 0 | 0 | 0 | 0
Cc1ccc2c(c1)c(=O)c1c3n2CCN(C(=O)CCl)C3CC1 (stereo not given) | 0 | 0 | 0 | 0 | 48.5
COc1cc(NC(=S)N2CCN(CCO)CC2)cc(OC)c1 | 0 | 0 | 0 | 0 | 73.2
CCc1cc(CC)c(/C=N/NC(N)=O)c(CC)c1 | 0 | 0 | 0 | 0 | 0
O=c1c2ccsc2ncn1Cc1ccccc1F | 0 | 0 | 0 | 0 | 0
CCCCNc1c(-c2ccc(OC)c(Sc3ccc(OC)cc3)c2)nc2cnccn12 | 0 | 0 | 0 | 0 | -
O=C1CCC(C(=O)OC(C(=O)c2c[nH]c3ccccc23)c2ccccc2)=NN1 (stereo not given) | 0 | 0 | 0 | 0 | 0
Cc1ccc2[nH]c3c(c2c1)CN(C(=O)CN1CCN(c2cccc(C)c2C)CC1)CC3 | 0 | 0 | 0 | 0 | 38
S=C(Nc1ccc2nsnc2c1)N1CCCCCC1 | 0 | 0 | 0 | 0 | 32.3
CC1=C[C@H]2OC(=O)[C@@H](C)[C@H]2C[C@@H]2[C@H]1C[C@@H](O)[C@@]2(C)O | 0 | 0 | 114 | 0 | 0
COC(=O)[C@]1(Cc2ccccc2)N[C@H](c2ccc(-c3ccc(OC)cc3)cc2)[C@@H]2C(=O)N(C)C(=O)[C@@H]21 | 0 | 0 | 0 | 0 | 0
COc1cc(/C=N/NC(=O)c2cc(O)cc(O)c2)ccc1OC(=O)c1ccccc1 | 0 | 0 | - | 0 | -
CS(=O)(=O)Nc1ccc(C(=O)NCCc2ccccc2)cc1 | 0 | 0 | 0 | 0 | 144.7
CC(=O)Oc1ccc(C(=O)O)cc1OC(C)=O | 0 | 0 | 0 | 0 | 0
Cc1cccc(/C=C(\C#N)C(=O)Nc2ccccn2)c1 | 0 | 0 | 0 | 0 | 36.5
Cc1cc(OCC(O)CNC(C)(C)C)ccc1Cl (stereo not given) | - | - | 0 | 0 | 0
Cc1cccc(-c2c3c(nc4c2c(=O)n(C)c(=O)n4C)-c2ccccc2C3O)c1 (stereo not given) | 0 | 0 | 0 | 0 | 0
SMILES | Cardiac RTF inh | RTF Ca sens act | GLD-1 TGE inh | eLon inh | Bcl-xL primary
CC(C)OC(=O)C1=C2SCC(=O)N2C(N)=C(C#N)C1 | 0 | 0 | 0 | 0 | 37
Cc1ccc(N2C(=O)[C@@H]3[C@H](C2=O)C2CCCN2[C@@H]3C(=O)c2ccccc2)cc1 (stereo not given in full) | 0 | 31.3 | 48.0 | 0 | 77.9
Cc1cccc(NC(=O)c2cccc3c2-c2ccccc2C3=O)n1 | 0 | 0 | 0 | 0 | 67.4
CCC(C)[C@H](NC(=O)C1CC(=O)N(c2ccc3c(c2)OCO3)C1)C(=O)NC1CCCCC1 (stereo not given in full) | 0 | 0 | 38.0 | 0 | 54.3
CC(=O)O[C@H]1[C@@H](O)[C@H](O)[C@H](Oc2c(O)c(C)c3c4c2[C@@H](C)CC[C@@H]4[C@@H](C)C[C@H]3C=C(C)C)O[C@H]1C | 0 | 0 | 0 | 0 | -
COc1ccc(NC(=S)N=Nc2c(O)[nH]c3ccccc23)cc1 | 0 | 0 | 0 | 0 | 0
CN1CCc2c(sc(/N=C/c3ccco3)c2C(N)=O)C1 | 0 | 0 | 0 | 0 | 46
Oc1ccc(N=C/C=C/c2cccc(Br)c2)cc1-c1nc2ccccc2s1 | 0 | 0 | 0 | 0 | 36
CC1=CC2=NC(=O)/C(=C/c3coc4ccc(Cl)cc4c3=O)C(=N)N2O1 | 0 | 58.3 | 0 | 0 | 0
CCOC(=O)/C(=C\C=C1/Sc2cc(OCC)c(OCC)cc2N1CC)C(C)=O | 0 | 516 | 0 | 0 | 0
CC(C)N=c1cc2n(-c3ccc(Cl)cc3)c3ccccc3nc-2cc1Nc1ccc(Cl)cc1 | 0 | 0 | 0 | 0 | 78
C=CCOc1nc2c(c(=O)n(C)c(=O)n2C)n1C | 0 | 0 | 0 | 0 | 36.0
O=c1c2ccccc2nc(-c2ccc(Cl)cc2Cl)n1O | 0 | 0 | 0 | 0 | 0
CCCCNC(=O)CN1C(=O)c2cccc(N)c2C1=O | 0 | 0 | - | 0 | -
O=C(CN1CCN(C(=O)c2ccco2)CC1)N1CCc2[nH]c3ccccc3c2C1 | - | - | 0 | - | 36
COc1ccc(OC)c(C2C3CN(C(C)C)CC=C3C(C#N)=C(N)C2(C#N)C#N)c1 (stereo not given) | 0 | 0 | 52.1 | 0 | 87.2
CN(C)S(=O)(=O)c1ccc2c(c1)/C(=C/c1cc3c([nH]1)CCCC3)C(=O)N2 | 0 | 61.2 | 0 | 0 | 0
CC(c1ccccc1)n1c(S(=O)(=O)O)nc2ccccc21 (stereo not given) | 0 | 0 | 0 | 0 | 0
O=c1cc(CN2CCN(c3ccc(F)cc3)CC2)nc2sccn12 | 0 | 0 | 0 | 0 | 34
N=c1c(C(=O)NCc2ccco2)cc2c(=O)n3ccccc3nc2n1C1CCCC1 | 0 | 0 | 0 | 0 | 54
COc1ccc(OC)c(NC(=S)NCc2cccs2)c1 | 0 | 0 | 0 | 0 | 0
O=C(CCc1ccc(S(=O)(=O)N2CCOCC2)cc1)OCC(=O)c1ccccc1 | 0 | 37 | 0 | 0 | -
O=C(NC(Cc1ccccc1)C(=O)O)/C(=C/c1ccccc1)NC(=O)c1ccco1 (stereo not given) | 0 | 0 | 0 | 0 | 0
C(=N\N1CCN(C2c3ccccc3-c3ccccc32)CC1)/c1ccccn1 | 0 | 0 | 0 | 0 | 0
COc1ccc(C2C=C(c3ccccc3)Nc3nc(NC(C)=O)nn32)cc1 (stereo not given) | - | - | 40.0 | - | 58.0
SMILES | Cardiac RTF inh | RTF Ca sens act | GLD-1 TGE inh | eLon inh | Bcl-xL primary
Cc1nn(C(C)(C)C)c(OC(=O)c2cccs2)c1Sc1ccccc1 | 0 | 0 | 0 | 0 | 0
CCOC(=O)/C(=C/C=C1\Sc2cc(OCC)c(OCC)cc2N1CC)C(C)=O | 0 | 534 | 0 | 0 | 0
COc1ccc(C2SCCN2S(=O)(=O)c2ccccc2)cc1 (stereo not given) | 0 | 0 | 0 | 0 | 0
CCOC(=O)N1CCN(c2cc(NCCC(=O)O)c3c4c(onc24)-c2ccccc2C3=O)CC1 | 0 | 0 | 0 | 0 | 43
Cc1ccsc1C1NC(=O)c2c(sc3c2CCN(C)C3)N1 (stereo not given) | 0 | 0 | 0 | 0 | 37
COc1ccc(C2CC(c3ccc(OC)cc3O)=NN2C(=O)c2ccccc2)cc1 (stereo not given) | 0 | 0 | 0 | 0 | 0
N#C/C(=C\c1ccccc1[N+](=O)[O-])C(=O)NCc1ccccc1 | 0 | 0 | 0 | 0 | 33.9
COc1ccc(C(=O)N/N=C/c2ccccn2)cc1 | - | - | - | 0 | -
